# According to the supplement of paper PMC6555819:
# Tested on: VDR:RXRa (NR concentration 270 nM, RXRa partner concentration 90 nM)
# Test: PBM binding z-score (relative to random genomic background probes); higher = stronger binding; sequences stand for … in GC…GCGATTGACAGCGTAGAATGAAGG
# Method: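 Protein-binding microarray (Agilent 4x180K custom design, double-stranded 60-nt probes: 5' GC cap, 34-nt variable region, 24-nt constant primer region; full probe sequence given). Purified or IVT nuclear receptor:RXRα heterodimers (3:1 NR:RXRα, mostly 270:90 nM) or homodimers were incubated for 1 h in PBS with 2% milk and no ligand, then detected with Alexa488 antibodies. Fluorescence from o1-orientation probes (~5 replicates averaged) was converted to z-scores against 500 random hg19 background probes. Variable regions are seed direct-repeat (DR0–DR5) sites, all their single-nucleotide variants and half-site ablations.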
row,Sequence,PBM binding z-score
1,CCTAGCAGGCCAATCTGCGTCACTCAAGGCTTGA,-0.714
2,CCTGCTAGGTCATGGTCAACTAATCTACAGTATG,2
3,CCTTACGGGTCACGAGGCTATAGCACGACGAGCG,3.93
4,ATATGTCGGTTAGCTGGGGTCATTCAGACTAGGC,5.12
5,CCTACTGGGCCACGAAAGGTCAATGATTCAGTGA,3.4
6,AGAATGAGGTTACCAAGGATCAGGGAAACGCTTG,2.03
7,CCTCGGAGGACAGAAGGTCCGAGCTGTCCGCTTT,-0.656
8,CGTCCAAGGTCAAAGGTCAGTGTAGAGATGACGG,6.6
9,CATAGCAGGCCAATCTGGGTCACTCAAGGCTTGA,0.95
10,TCTCGGAGGACACGAAAGGTAAGAGCTCGACATC,0.0922
11,CGTCCAAGGTCAAGGTCAGTGCAAGAGACTCGAA,5.5
12,CGAACTAGGTCACAACAGGACAGTGAAGGATGAT,2.16
13,TAGCCTAGGTCAGATCGGGCCAGTATCCGCTATA,0.43
14,TCATATAGGTAAATGCTTGGTGAAAGTCCGATCT,0.808
15,CCTACTGGGCCATTCAGAGGTCATGGATCATATG,3.92
16,ATATGTAGGTTACATCCGGGTCACTCAGGCTATG,3.71
17,AATAGAGGGTCATCGTAGGCCAGAGTACGCACAG,4.64
18,CGTTCAAGGTCAATGCTAGGTCAGTGAAAGCATT,4.78
19,GTACCAAAGTGAATAGGTCGTTGATGAGTAGGCG,0.0078
20,TGAATGAGGTTAAAGATCAAGGAACGTGGCGTCG,2.09

row,Sequence,PBM binding z-score
1,CCTAGTTGGTCAGGAGGTCAAACACCGGATATGA,4.09
2,TCATATAGGTAAACAGGTGAAAGCCCGTAAGTTA,1.15
3,CCTAGCAGGCCAGGCTCACTCAAGCATTTCGCTT,-0.772
4,TGAATGAGGTTATAAGATCAGGGCACGTTGCAAA,1.21
5,GCTAGAAGGCCATTTGGGTCACTCAATGACGGGC,1.82
6,ATATGTAGGTTATCGGGTCCTTCAGTTTGCGCAT,3.81
7,TAGCCTAGGTCATTGGTCCAGTATAGTACGCATC,2.55
8,CCTACCAGGCCAATCTGGGTCACTCAAGGCTTGA,0.999
9,CCGAGTAGGTTATGGGGCATCCAGGCAACGGTGA,-0.0665
10,GCTACAGGGTCAAGGCCAGAGTACGCGTATTGAT,4.28
11,ACTTACGGGTCAACGAGGTTAGAGCACGCGTATA,7.15
12,GCAAGTTGGTCAGTAAAAGGTCACACACCGGTCG,4.11
13,CCGACTGGAGCAAGGTTACCATAACGCACAGCCA,0.139
14,TTACCAAGGTGAAAGGTCGTTGTTGCACGCCTTG,3.24
15,TCTGCTAGGTCAACTATGGTCAGCTAATCTGCTA,2.12
16,ATATGTAGGTTAGCTGGGGTAATTCAGACTAGGC,0.945
17,CCGACTGTGGCAAAGGTTACCATACTCAGTACGA,1.03
18,CGTCCAAGGTCATAGCAGGTCAGTGAAGACAGAT,5.93
19,ATACCAAGGTGATTGTGAGGTCGTTGATACTAAC,3.53
20,AGAATGAGGTTATACGTGGATCAGGGAAGAAAGT,1.56
